{"source": "the supplement of paper PMC6555819", "data": [{"system": "RARg homodimer (NR concentration 270 nM)", "test": "PBM binding z-score (relative to random genomic background probes); higher = stronger binding; sequences stand for … in GC…GCGATTGACAGCGTAGAATGAAGG", "summary_of_the_method": "(§1)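 Custom Agilent 4×180K protein-binding microarrays carried double-stranded probes, each with a 34-nt variable region. These regions held direct-repeat seeds, single-nucleotide variants, half-site ablations and random human genomic background sequences. Ligand-free nuclear receptor dimers were incubated on the arrays for 1 h, antibodies against each partner (one per run) detected binding, and scanned fluorescence was regression-normalized. Binding z-scores take the random background probes as reference.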", "values": [{"sequence": "ATATGTTGGTTAAGGGTCATTCAGGTTGGTTCGC", "PBM binding z-score": 3.25}, {"sequence": "CGTCAAAGTTCACGGTAACGTAACAGAAAGCAGC", "PBM binding z-score": 7.19}, {"sequence": "CCTACTGGCCCAAAAAGGTCATTGATGCCGATAA", "PBM binding z-score": 4.12}, {"sequence": "CCGACTGGGGCAAAGGTTTCCATACTCAGTACGA", "PBM binding z-score": 0.445}, {"sequence": "AGAATGAGGTTGAGATCAGGGAAACAGAATACAT", "PBM binding z-score": 0.477}, {"sequence": "TGTCGGAGGACACGAAAGGTCAGAGCTCGACATC", "PBM binding z-score": 5.76}, {"sequence": "CCTAGCAGGCCAATCTGGGTCACTCATGGCTTGA", "PBM binding z-score": 1.37}, {"sequence": "CCTTACGGGTCACTCCAGGTTATAACATCGGAGT", "PBM binding z-score": 3.97}, {"sequence": "ACTAGCAGGCCAAGTTTGGGTCATTCAAACAAAG", "PBM binding z-score": 1.29}, {"sequence": "TCTACTAGGTCAGTTGGTCAGCTAACGAGCTGCC", "PBM binding z-score": 3.58}, {"sequence": "CCGACTCGGGCAAGGTTACCATAACGCACAGCCA", "PBM binding z-score": 0.939}, {"sequence": "CCTTATGGGTCACTGACAGGTTATAGCATTTGGA", "PBM binding z-score": 3.89}, {"sequence": "CCTTCCGGGTCACTCCAGGTTATAGCATCGGAGT", "PBM binding z-score": 3.95}, {"sequence": "TTACCAAGGTGAAGGTGGTTGATCCCTCTGTAGA", "PBM binding z-score": 0.431}, {"sequence": "TGTCAAAGTTAAAAGGTAACGTAAGTATCCACAC", "PBM binding z-score": 1.09}, {"sequence": "GTACCAAGGTGAATCGGTCGTTGATGAGTAGGCG", "PBM binding z-score": 1.01}, {"sequence": "ACTAGCAGGCCAAGTTTGGGTCACACAAACAAAG", "PBM binding z-score": 1.73}, {"sequence": "TTTAGCAGGCCAGAGGGTCACTCAAGAGGTACGG", "PBM binding z-score": 2.02}, {"sequence": "ACTAGCAGGCCAAGGGTCACTCCAGATTAGTCCG", "PBM binding z-score": 3.48}, {"sequence": "AGAATGAAGTTATACGTAGATCAGGGAAGAAAGT", "PBM binding z-score": 0.29}, {"sequence": "ATCGAAAGGTCGAGGTGAGTCTAGAGAAAGGGAA", "PBM binding z-score": 4.48}, {"sequence": "GCATAAAGGTAATACAAGGTGAAAGTCCGATTGT", "PBM binding z-score": 0.92}, {"sequence": "ACTATTAGTTAACTTAGGGCAACCGATACGACGC", "PBM binding z-score": 1}, {"sequence": "GCAGACAGGTGAAACGCAGGTTACTCAGGGTGGC", "PBM binding z-score": 0.458}, {"sequence": "CCTCGGAGGACAGAAGGTCAGAGCAGTCCGCTTT", "PBM binding z-score": 3.41}, {"sequence": "CATGCTAGGTCATGGTCAGCTAATCTACAGTATG", "PBM binding z-score": 4.67}, {"sequence": "GCTTACGGGTCAAAGGTGATAGCATGAATAGAAT", "PBM binding z-score": 4.21}, {"sequence": "CGTCCAAGGTCTATGCTAGGTCAGTGAAAGCATT", "PBM binding z-score": 1.37}, {"sequence": "ATCTCTAGGTAACCAAGTTAAGTGAATGCCGAAC", "PBM binding z-score": 0.306}, {"sequence": "CGTCCAAGGTCAGAGAGGTCTGTGAATGCCGAGT", "PBM binding z-score": 5.25}, {"sequence": "AGACTGAGGTTATACGTAGATCAGGGAAGAAAGT", "PBM binding z-score": 1.03}, {"sequence": "ACTATTAGTTGACTTTGGGCAACCGATACGACGC", "PBM binding z-score": 0.635}, {"sequence": "ATATGTAGGTTACAGCCGGGTCATTCAGGCTATG", "PBM binding z-score": 2.25}, {"sequence": "TCATATAGGGAAATGCTAGGTGAAAGTCCGATCT", "PBM binding z-score": 0.101}, {"sequence": "ATATGTAGGTTACATCCAGGTCATTCAGGCTATG", "PBM binding z-score": 2.4}, {"sequence": "GCGACTGGGGCTTCAGCAGGTTACCATAACTTAA", "PBM binding z-score": -0.463}, {"sequence": "TGACCAAGGTGAAAGGTCGTTGATGCACGCCTTG", "PBM binding z-score": 2.09}, {"sequence": "CTACCAAGGTAAACAAGGTCGTTGATTACTATTC", "PBM binding z-score": 0.535}, {"sequence": "TCTCGGAGGACACGAAGGTCAGATCTTTCCAGAG", "PBM binding z-score": 4.36}, {"sequence": "CTCGAAAGGTCGTGCTCAGGTGAGTGTACCAAAC", "PBM binding z-score": 4.01}]}, {"system": "RXRa DBDmut IVT, anti-RXR (DBD mutation: RXRa K156A/R161A, NR concentration 90 nM)", "test": "PBM binding z-score (relative to random genomic background probes); higher = stronger binding; sequences stand for … in GC…GCGATTGACAGCGTAGAATGAAGG", "summary_of_the_method": "as §1", "values": [{"sequence": "ATATGTTGGTTAAGGGTCATTCAGGTTGGTTCGC", "PBM binding z-score": 2.11}, {"sequence": "CGTCAAAGTTCACGGTAACGTAACAGAAAGCAGC", "PBM binding z-score": 4.62}, {"sequence": "CCTACTGGCCCAAAAAGGTCATTGATGCCGATAA", "PBM binding z-score": 0.618}, {"sequence": "CCGACTGGGGCAAAGGTTTCCATACTCAGTACGA", "PBM binding z-score": 0.213}, {"sequence": "AGAATGAGGTTGAGATCAGGGAAACAGAATACAT", "PBM binding z-score": -0.1}, {"sequence": "TGTCGGAGGACACGAAAGGTCAGAGCTCGACATC", "PBM binding z-score": -0.334}, {"sequence": "CCTAGCAGGCCAATCTGGGTCACTCATGGCTTGA", "PBM binding z-score": 0.157}, {"sequence": "CCTTACGGGTCACTCCAGGTTATAACATCGGAGT", "PBM binding z-score": 1.31}, {"sequence": "ACTAGCAGGCCAAGTTTGGGTCATTCAAACAAAG", "PBM binding z-score": -0.125}, {"sequence": "TCTACTAGGTCAGTTGGTCAGCTAACGAGCTGCC", "PBM binding z-score": 1.19}, {"sequence": "CCGACTCGGGCAAGGTTACCATAACGCACAGCCA", "PBM binding z-score": -0.233}, {"sequence": "CCTTATGGGTCACTGACAGGTTATAGCATTTGGA", "PBM binding z-score": 1.05}, {"sequence": "CCTTCCGGGTCACTCCAGGTTATAGCATCGGAGT", "PBM binding z-score": 1.2}, {"sequence": "TTACCAAGGTGAAGGTGGTTGATCCCTCTGTAGA", "PBM binding z-score": -0.51}, {"sequence": "TGTCAAAGTTAAAAGGTAACGTAAGTATCCACAC", "PBM binding z-score": -0.392}, {"sequence": "GTACCAAGGTGAATCGGTCGTTGATGAGTAGGCG", "PBM binding z-score": -0.343}, {"sequence": "ACTAGCAGGCCAAGTTTGGGTCACACAAACAAAG", "PBM binding z-score": -0.304}, {"sequence": "TTTAGCAGGCCAGAGGGTCACTCAAGAGGTACGG", "PBM binding z-score": -0.755}, {"sequence": "ACTAGCAGGCCAAGGGTCACTCCAGATTAGTCCG", "PBM binding z-score": 0.274}, {"sequence": "AGAATGAAGTTATACGTAGATCAGGGAAGAAAGT", "PBM binding z-score": -0.796}, {"sequence": "ATCGAAAGGTCGAGGTGAGTCTAGAGAAAGGGAA", "PBM binding z-score": 0.715}, {"sequence": "GCATAAAGGTAATACAAGGTGAAAGTCCGATTGT", "PBM binding z-score": 0.231}, {"sequence": "ACTATTAGTTAACTTAGGGCAACCGATACGACGC", "PBM binding z-score": 0.837}, {"sequence": "GCAGACAGGTGAAACGCAGGTTACTCAGGGTGGC", "PBM binding z-score": -0.376}, {"sequence": "CCTCGGAGGACAGAAGGTCAGAGCAGTCCGCTTT", "PBM binding z-score": 0.444}, {"sequence": "CATGCTAGGTCATGGTCAGCTAATCTACAGTATG", "PBM binding z-score": 1.74}, {"sequence": "GCTTACGGGTCAAAGGTGATAGCATGAATAGAAT", "PBM binding z-score": 2.43}, {"sequence": "CGTCCAAGGTCTATGCTAGGTCAGTGAAAGCATT", "PBM binding z-score": 0.335}, {"sequence": "ATCTCTAGGTAACCAAGTTAAGTGAATGCCGAAC", "PBM binding z-score": -0.119}, {"sequence": "CGTCCAAGGTCAGAGAGGTCTGTGAATGCCGAGT", "PBM binding z-score": 2.64}, {"sequence": "AGACTGAGGTTATACGTAGATCAGGGAAGAAAGT", "PBM binding z-score": 1.44}, {"sequence": "ACTATTAGTTGACTTTGGGCAACCGATACGACGC", "PBM binding z-score": 0.79}, {"sequence": "ATATGTAGGTTACAGCCGGGTCATTCAGGCTATG", "PBM binding z-score": 0.721}, {"sequence": "TCATATAGGGAAATGCTAGGTGAAAGTCCGATCT", "PBM binding z-score": 1.66}, {"sequence": "ATATGTAGGTTACATCCAGGTCATTCAGGCTATG", "PBM binding z-score": 1.19}, {"sequence": "GCGACTGGGGCTTCAGCAGGTTACCATAACTTAA", "PBM binding z-score": -0.297}, {"sequence": "TGACCAAGGTGAAAGGTCGTTGATGCACGCCTTG", "PBM binding z-score": 0.0698}, {"sequence": "CTACCAAGGTAAACAAGGTCGTTGATTACTATTC", "PBM binding z-score": 1.34}, {"sequence": "TCTCGGAGGACACGAAGGTCAGATCTTTCCAGAG", "PBM binding z-score": 1.15}, {"sequence": "CTCGAAAGGTCGTGCTCAGGTGAGTGTACCAAAC", "PBM binding z-score": 2.21}]}]}
